# Values without a mark were called inactive.
# Experiments:
# Assay in all cases: log2 ratio of Biotin-Ahx-Ub-VS probe labelling (fragment/DMSO); higher = less target engagement (more negative = stronger competition), active = hit call of the paper (q ≤ 0.05, log2 ratio ≤ -1)
# Conditions in all cases: compound concentration: 200 uM; treatment time: 3 h
# ALG13 = molecular target: T1, ALG13 (UniProt Q9NP73)
# T1 sequence (whole entry): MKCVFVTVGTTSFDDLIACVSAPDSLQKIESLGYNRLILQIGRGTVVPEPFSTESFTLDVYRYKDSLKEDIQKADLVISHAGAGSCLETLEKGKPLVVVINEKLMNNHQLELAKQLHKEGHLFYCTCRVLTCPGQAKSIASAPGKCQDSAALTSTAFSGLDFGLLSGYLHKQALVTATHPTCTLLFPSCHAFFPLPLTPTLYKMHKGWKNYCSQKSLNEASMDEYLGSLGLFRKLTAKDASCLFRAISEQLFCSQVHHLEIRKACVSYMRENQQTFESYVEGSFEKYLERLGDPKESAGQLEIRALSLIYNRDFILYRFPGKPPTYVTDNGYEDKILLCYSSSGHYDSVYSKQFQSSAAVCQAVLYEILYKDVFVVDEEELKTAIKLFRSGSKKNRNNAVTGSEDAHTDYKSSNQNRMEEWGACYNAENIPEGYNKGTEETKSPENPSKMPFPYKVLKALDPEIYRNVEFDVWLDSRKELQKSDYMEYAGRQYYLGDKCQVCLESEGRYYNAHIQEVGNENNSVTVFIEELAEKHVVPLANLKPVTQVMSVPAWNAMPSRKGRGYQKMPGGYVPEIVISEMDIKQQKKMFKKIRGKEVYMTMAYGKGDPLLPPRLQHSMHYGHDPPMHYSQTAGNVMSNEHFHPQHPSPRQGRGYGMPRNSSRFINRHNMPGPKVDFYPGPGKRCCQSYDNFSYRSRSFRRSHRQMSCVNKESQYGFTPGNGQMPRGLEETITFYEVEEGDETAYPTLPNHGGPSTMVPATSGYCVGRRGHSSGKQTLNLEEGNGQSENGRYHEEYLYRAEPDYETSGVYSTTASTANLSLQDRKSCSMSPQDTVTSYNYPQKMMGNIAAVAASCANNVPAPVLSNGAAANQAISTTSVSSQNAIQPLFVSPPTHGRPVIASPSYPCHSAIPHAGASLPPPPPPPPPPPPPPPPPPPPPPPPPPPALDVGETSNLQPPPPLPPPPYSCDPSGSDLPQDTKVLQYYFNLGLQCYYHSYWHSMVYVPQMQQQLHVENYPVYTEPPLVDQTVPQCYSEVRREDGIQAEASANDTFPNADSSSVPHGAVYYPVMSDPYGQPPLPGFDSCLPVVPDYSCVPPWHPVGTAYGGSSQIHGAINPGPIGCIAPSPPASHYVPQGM
# Summary of the method: (§1)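 Average log2 ratios of fragment over vehicle were obtained by unpaired t-test from global-median-normalised Spectronaut label-free quantities. Proteins with ≥2 unique peptides were included. HEK293T lysate (495 µg per sample) was treated in triplicate with fragment at 200 µM or vehicle for 3 h, then with Biotin-Ahx-Ub-VS at 0.5 µM final for 1 h, and labelled DUBs were NeutrAvidin-enriched and run by diaPASEF LC-MS/MS.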
# ATXN3 = ATXN3 (UniProt P54252)
# Sequence of ATXN3 (P54252 whole entry): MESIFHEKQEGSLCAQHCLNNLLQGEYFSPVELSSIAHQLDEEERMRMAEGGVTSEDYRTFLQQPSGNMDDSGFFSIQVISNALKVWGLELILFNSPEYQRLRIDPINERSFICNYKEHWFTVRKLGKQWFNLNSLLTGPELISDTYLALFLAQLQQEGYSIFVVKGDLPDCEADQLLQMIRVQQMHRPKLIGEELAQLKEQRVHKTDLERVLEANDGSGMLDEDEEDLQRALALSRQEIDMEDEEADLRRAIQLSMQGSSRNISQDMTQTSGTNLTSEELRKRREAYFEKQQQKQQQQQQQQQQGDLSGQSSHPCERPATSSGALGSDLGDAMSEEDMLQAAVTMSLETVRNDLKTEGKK
# Summary of the method: as §1
# BAP1 = molecular target: T2, BAP1 (UniProt Q92560)
# T2 sequence (whole entry): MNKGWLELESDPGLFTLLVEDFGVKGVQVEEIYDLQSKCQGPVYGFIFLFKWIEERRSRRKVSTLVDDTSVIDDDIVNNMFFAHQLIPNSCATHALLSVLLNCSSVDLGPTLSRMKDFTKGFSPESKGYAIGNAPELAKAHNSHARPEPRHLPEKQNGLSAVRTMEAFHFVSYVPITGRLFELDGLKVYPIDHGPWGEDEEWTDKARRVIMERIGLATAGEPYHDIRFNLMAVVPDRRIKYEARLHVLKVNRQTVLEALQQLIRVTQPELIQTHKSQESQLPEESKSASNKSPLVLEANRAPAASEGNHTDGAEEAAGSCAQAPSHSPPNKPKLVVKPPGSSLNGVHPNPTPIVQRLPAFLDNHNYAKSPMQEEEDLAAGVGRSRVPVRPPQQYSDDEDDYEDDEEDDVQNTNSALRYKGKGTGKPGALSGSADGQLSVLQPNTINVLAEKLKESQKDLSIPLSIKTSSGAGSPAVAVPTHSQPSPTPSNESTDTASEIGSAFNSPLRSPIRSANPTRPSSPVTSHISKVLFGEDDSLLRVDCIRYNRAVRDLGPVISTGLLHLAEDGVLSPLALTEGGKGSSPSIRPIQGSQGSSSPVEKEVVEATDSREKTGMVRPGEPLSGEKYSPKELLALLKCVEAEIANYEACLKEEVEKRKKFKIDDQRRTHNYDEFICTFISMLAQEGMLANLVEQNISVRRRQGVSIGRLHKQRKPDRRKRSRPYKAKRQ
# Summary of the method: as §1
# EIF3F = EIF3F (UniProt O00303)
# Sequence of EIF3F (O00303 whole entry): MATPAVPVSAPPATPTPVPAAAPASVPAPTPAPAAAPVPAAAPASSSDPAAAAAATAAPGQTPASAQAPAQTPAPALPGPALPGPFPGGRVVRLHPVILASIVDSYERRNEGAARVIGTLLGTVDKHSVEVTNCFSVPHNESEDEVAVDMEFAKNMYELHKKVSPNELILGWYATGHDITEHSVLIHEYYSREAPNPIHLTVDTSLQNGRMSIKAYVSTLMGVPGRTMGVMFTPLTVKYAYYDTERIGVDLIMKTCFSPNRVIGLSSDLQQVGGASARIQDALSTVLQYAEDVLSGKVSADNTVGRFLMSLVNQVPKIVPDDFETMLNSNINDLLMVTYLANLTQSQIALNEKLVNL
# Summary of the method: as §1
# EIF3H = EIF3H (UniProt O15372)
# Sequence of EIF3H (O15372 whole entry): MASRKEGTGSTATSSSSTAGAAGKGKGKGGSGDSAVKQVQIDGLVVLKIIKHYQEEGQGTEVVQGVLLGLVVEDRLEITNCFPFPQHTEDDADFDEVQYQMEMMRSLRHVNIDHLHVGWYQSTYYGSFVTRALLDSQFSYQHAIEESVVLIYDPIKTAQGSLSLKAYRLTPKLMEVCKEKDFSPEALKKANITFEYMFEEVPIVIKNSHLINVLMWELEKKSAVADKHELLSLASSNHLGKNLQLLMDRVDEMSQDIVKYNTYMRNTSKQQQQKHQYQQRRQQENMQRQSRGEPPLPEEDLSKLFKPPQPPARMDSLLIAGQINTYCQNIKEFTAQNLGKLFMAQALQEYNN
# Summary of the method: as §1
# FAM105A = molecular target: T3, FAM105A (UniProt Q9NUU6)
# T3 sequence (whole entry): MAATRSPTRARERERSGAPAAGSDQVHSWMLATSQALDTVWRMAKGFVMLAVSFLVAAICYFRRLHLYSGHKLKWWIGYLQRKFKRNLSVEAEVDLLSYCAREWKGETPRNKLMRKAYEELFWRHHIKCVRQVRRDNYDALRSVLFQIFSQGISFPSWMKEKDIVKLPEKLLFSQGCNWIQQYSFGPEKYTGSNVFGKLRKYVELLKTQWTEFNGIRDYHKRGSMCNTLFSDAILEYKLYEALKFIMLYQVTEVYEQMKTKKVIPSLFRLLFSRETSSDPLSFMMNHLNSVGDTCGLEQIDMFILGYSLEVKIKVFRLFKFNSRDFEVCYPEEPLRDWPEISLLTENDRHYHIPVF
# Summary of the method: as §1
# OTUB1 = OTUB1 (UniProt Q96FW1)
# Sequence of OTUB1 (Q96FW1 whole entry): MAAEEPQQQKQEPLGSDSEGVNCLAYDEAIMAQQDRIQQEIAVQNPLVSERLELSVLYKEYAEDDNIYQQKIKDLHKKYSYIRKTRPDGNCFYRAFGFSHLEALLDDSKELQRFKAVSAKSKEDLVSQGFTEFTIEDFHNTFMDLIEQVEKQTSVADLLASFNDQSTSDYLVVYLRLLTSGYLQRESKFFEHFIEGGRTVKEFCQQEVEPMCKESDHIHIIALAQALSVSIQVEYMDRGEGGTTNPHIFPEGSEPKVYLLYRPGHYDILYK
# Summary of the method: as §1
# OTUD4 = molecular target: T4, OTUD4 (UniProt Q01804)
# T4 sequence (whole entry): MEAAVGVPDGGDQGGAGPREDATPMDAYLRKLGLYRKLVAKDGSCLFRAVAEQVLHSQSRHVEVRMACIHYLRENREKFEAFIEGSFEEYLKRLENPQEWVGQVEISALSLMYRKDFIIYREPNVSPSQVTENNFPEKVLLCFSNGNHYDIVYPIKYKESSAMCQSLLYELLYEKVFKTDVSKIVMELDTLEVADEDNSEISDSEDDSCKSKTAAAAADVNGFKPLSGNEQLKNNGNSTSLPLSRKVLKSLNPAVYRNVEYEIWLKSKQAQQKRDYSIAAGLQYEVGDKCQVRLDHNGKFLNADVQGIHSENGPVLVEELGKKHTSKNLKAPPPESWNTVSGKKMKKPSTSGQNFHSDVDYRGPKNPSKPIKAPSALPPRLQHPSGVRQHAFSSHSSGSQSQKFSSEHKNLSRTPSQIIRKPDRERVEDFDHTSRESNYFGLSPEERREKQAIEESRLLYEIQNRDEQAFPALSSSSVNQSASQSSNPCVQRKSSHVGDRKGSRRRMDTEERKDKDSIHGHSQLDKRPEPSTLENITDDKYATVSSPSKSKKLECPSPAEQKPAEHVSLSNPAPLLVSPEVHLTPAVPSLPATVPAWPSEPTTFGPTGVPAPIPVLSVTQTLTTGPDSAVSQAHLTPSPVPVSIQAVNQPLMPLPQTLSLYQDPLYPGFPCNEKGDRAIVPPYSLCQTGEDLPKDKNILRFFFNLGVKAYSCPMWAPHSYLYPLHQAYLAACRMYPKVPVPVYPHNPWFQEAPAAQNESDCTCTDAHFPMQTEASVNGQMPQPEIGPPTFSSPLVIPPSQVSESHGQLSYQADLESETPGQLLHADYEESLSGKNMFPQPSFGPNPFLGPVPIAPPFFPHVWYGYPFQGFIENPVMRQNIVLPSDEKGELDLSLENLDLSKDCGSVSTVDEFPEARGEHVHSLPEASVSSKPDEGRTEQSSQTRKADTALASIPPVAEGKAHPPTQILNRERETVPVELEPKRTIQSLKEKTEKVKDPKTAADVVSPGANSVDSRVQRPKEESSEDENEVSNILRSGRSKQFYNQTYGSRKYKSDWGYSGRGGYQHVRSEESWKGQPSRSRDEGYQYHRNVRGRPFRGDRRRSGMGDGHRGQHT
# Summary of the method: as §1
# OTUD5 = molecular target: T5, OTUD5 (UniProt Q96G74)
# T5 sequence (whole entry): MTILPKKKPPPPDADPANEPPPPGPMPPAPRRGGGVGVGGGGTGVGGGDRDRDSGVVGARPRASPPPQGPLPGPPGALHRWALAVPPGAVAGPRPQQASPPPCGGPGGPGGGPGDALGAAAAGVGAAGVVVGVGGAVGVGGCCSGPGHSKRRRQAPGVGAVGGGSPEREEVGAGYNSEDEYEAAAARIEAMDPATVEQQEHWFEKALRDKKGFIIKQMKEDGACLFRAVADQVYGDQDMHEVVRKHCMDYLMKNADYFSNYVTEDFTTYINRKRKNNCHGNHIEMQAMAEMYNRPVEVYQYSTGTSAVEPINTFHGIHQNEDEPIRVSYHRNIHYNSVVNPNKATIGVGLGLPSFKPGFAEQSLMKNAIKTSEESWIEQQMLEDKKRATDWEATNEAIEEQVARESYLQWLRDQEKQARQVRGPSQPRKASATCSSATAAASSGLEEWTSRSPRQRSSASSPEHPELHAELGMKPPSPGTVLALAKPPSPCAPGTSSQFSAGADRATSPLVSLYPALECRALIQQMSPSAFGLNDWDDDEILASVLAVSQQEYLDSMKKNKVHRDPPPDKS
# Summary of the method: as §1
compound,measurement,setting,value
O=C(CCl)NCc1ccc2c(c1)OCO2,log2 ratio of Biotin-Ahx-Ub-VS probe labelling,ALG13,0.0126
same,log2 ratio of Biotin-Ahx-Ub-VS probe labelling,ATXN3,0.173
same,log2 ratio of Biotin-Ahx-Ub-VS probe labelling,BAP1,-3.05 (active)
same,log2 ratio of Biotin-Ahx-Ub-VS probe labelling,EIF3F,-0.126
same,log2 ratio of Biotin-Ahx-Ub-VS probe labelling,EIF3H,-0.0114
same,log2 ratio of Biotin-Ahx-Ub-VS probe labelling,FAM105A,-0.111
same,log2 ratio of Biotin-Ahx-Ub-VS probe labelling,OTUB1,-0.278
same,log2 ratio of Biotin-Ahx-Ub-VS probe labelling,OTUD4,-0.266
same,log2 ratio of Biotin-Ahx-Ub-VS probe labelling,OTUD5,0.0579

# Source: the supplement of paper PMC11732987, “Enantioselective OTUD7B fragment discovery through chemoproteomics screening and high-throughput optimisation” (Communications Chemistry, 2025)
